Assay outcomes deposited in PubChem BioAssay by National Center for Advancing Translational Sciences (NCATS).
Most compounds without a hit are left out; they make up all but 5.7% or so of the library.
KB-3-1 cytotox: qHTS assay for MDR1-selective chemotherapeutics: Primary screen using the parental adenocarcinoma cell KB-3-1 | KB-3-1 viability, CellTiter-Glo ATP luminescence, 72 h | Potency, µM (top dose mostly 46.1 µM), usual class: cytotoxic | hit rate 1.4% among 400,000 | AID 1347075, 2019; note: potency is the fitted concentration of half-maximal effect; nearly all actives have a fitted effect of over 60% in size
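KB-3-1 parental drug-naive adenocarcinoma cells in DMEM/10% FBS, incubated 72 h at 37 C with pin-transferred compounds across a concentration series. Viability by CellTiter-Glo luminescence; concentration-response curves fitted after normalization.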
PI4K2A inh: qHTS for small molecular inhibitors of PI4K2A; Phosphatidylinositol 4-kinase type 2-alpha (Homo sapiens), Q9BTU6; purified PI4K2A, ADP-Glo luminescence, 1 h; hits give low values; activity change, negative = inhibition, % at 76.9 µM; hit rate 0.13% among 420,000; AID 1346378, 2018; in the data active = activity change below about -50%; inconclusive = mostly about -30% to -49%;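 note: -100% = wells without enzyme as full effect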
Target sequence (Q9BTU6 whole entry, looked up): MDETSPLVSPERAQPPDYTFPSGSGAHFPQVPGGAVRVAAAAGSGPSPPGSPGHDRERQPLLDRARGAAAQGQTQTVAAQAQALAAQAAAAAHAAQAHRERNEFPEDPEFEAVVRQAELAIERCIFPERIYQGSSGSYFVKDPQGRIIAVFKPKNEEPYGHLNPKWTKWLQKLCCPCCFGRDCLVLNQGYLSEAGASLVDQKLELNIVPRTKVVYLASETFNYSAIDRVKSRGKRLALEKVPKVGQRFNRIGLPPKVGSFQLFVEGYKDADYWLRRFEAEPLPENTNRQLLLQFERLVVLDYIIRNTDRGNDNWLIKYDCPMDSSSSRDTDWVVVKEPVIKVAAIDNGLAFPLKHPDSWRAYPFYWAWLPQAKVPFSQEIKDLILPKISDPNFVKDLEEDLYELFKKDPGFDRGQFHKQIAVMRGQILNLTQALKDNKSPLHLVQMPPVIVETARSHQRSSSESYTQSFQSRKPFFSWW
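PI4K2A activity was measured by ADP-Glo luminescence: enzyme (4 ug/mL stock) and phosphatidylinositol (1.2 mM stock) in Tris pH 7.5/MgCl2/EGTA/Triton X-100 buffer were reacted with ATP (300 microM stock) for one hour at ambient temperature.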
Giardia killer: Small Molecules that selectively kill Giardia lamblia: qHTS; Giardia lamblia trophozoite viability; activity change, % at 7.66 µM, hits read low; hit rate 0.15% among 340,000; AID 540267, 2011; in the data active = activity change below about -80%; inconclusive = between about -30% and that limit;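 note: parasites exposed to compound for two days anaerobically before the ATP read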
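Giardia lamblia trophozoites (100 cells/well) were incubated with compounds for 48 h at 37 deg C under anaerobic conditions. Viability was read as ATP content by one-step luminescence after 15-30 min at room temperature.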
KB-V1 MDR tox: qHTS assay for MDR1-selective chemotherapeutics: Primary screen using the drug-selected MDR subline cells KB-V1 | KB-V1 MDR cells viability, CellTiter-Glo, 72 h | Potency, µM (top dose mostly 46.1 µM), actives largely listed as cytotoxic | hit rate 3.4% among 400,000; note: potency is the fitted concentration of half-maximal effect; nearly all actives have a fitted effect of over 60% in size
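Following 72 h at 37 degrees C with compound, KB-V1 cell viability was read by CellTiter-Glo luminescence, medium being phenol-red-free DMEM plus 10% FBS; concentration-response parameters came from normalized, curve-fitted qHTS data.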
Nrf2 inh: Nrf2 qHTS screen for inhibitors; A549 ARE-Fluc reporter, luciferase luminescence, 18-24 h; Potency, µM (highest dose often 46 µM), without a hit: top-dose activity change, negative = inhibition, hits mostly inhibitors; hit rate 2.1% among 360,000; note: potency is the fitted concentration of half-maximal effect; nearly all actives have a fitted effect of over 60% in size
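A549 ARE_Fluc cells (5000/well, 5% FBS OPTI-MEM) pre-incubated 2 h, then treated with compounds 18-24 h at 37C/5% CO2 in concentration-response. CellTiter-Fluor viability read first; BugLite luciferase luminescence after 15 min at room temperature gives Nrf2 activity.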
A549 viability: Nrf2 qHTS screen for inhibitors: counterscreen for cytotoxicity. A549 ARE-Fluc cells, CellTiter-Fluor viability, 18-24 h. Potency, µM (series often up to 46 µM), inactives show at the top dose activity change, negative = cytotoxicity, actives largely listed as inhibitors. hit rate 0.16% among 390,000. AID 504648, 2011; note: potency is the fitted concentration of half-maximal effect
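A549 ARE_Fluc cells in 5% FBS OPTI-MEM were exposed to compounds in concentration-response for 18-24 h at 37 deg C. Viability was read by CellTiter-Fluor fluorescence (Ex 405/Em 525) after 30 min, before the luciferase read.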
Numbers without * were called inactive; i = inactive; ? = inconclusive; · = no result given; ! = not confirmed by another sample. Unless noted, calls come from the whole dose curve; as a rule, active = well fitted curve in the direction sought with a large enough effect; inconclusive = small, poorly fitted or top-dose-only effect, or another doubt; inactive = no such curve, though single readings can be large; an effect the other way counts as inactive or inconclusive. Unless noted, % is set by controls: 0 for no effect and ±100 for the full control effect.

SMILES | KB-3-1 cytotox | PI4K2A inh | Giardia killer | KB-V1 MDR tox | Nrf2 inh | A549 viability
CCN(CC)CCn1c(C)nc2c(sc3nc4c(cc32)COC(C)(C)C4)c1=O | i | 1 | 1 | i | ? | 1%
O=C(Nc1ccc(S(=O)(=O)N2CCOCC2)cc1)C1CCN(S(=O)(=O)c2ccccc2)CC1 | ? | -3 | 24 | i | -23% | -6%
O=C(Nc1nnc(SCc2ccc(F)cc2)s1)C1Cc2ccccc2CN1C(=O)c1ccco1 (centres undefined) | i | -11 | 24 | i | 16µM* | ?
O=C(C1CCN(S(=O)(=O)Cc2ccccc2)CC1)N1CCN(c2cccc(C(F)(F)F)c2)CC1 | i | 1 | · | i | 19% | -1%
Cc1ccc(S(=O)(=O)c2nc(S(C)(=O)=O)sc2N2CCN(C)CC2)cc1 | i | 7 | -4 | i | ? | -6%
COc1ccc(CNc2ncnc3cc(Cl)ccc23)cc1OC | ? | -1 | 13 | 21µM* | 16µM* | -4%
Cc1ccccc1OCC(=O)N(Cc1ccc(C(C)C)cc1)C1CCS(=O)(=O)C1 (centres undefined) | i | -1 | · | i | -28% | -13%
Brc1ccc(Nc2c3c(nc4nncn24)CCC3)cc1 | · | 2 | · | · | -19% | 0%
O=C(CSc1nnc(COc2ccc(Cl)cc2)n1Cc1ccco1)c1ccccc1F | i | -1 | 6 | i | 13µM* | ?
COc1ccc(S[C@]2(C(=O)N3CCN(c4ncccn4)CC3)CC(=O)N(C(=O)c3ccccc3)[C@@H]2c2ccc(OC)cc2)cc1 | · | -3 | · | · | · | ·
OCC1OC(n2cnc3c(NCc4ccccc4O)ncnc32)C(O)C1O (centres undefined) | ? | 7 | 2 | 10µM* | 18µM* | -15%
O=c1c2ccccc2nc(-c2ccc(Cl)cc2)n1CCCCOc1ccc(F)cc1 | i | 1 | · | i | 2% | 10%
Cc1cccc(C(=O)Nc2nc3c(s2)CCCC3)c1 | · | -6 | · | · | ? | 2%
CCS(=O)(=O)N1CCc2cc(C(=O)NCCc3ccc(OC)c(OC)c3)ccc21 | i | -2 | · | i | 18µM* | ?
CCc1ccc(N2C(=O)CN(Cc3cc(OC)c(OC)c(OC)c3)C2=S)cc1 | i | 0 | 6 | 7.3µM* | -17% | -12%
CC(C)CN1C(=O)C[C@@]2(C(=O)N(C)c3ccc(NS(=O)(=O)C4CCCCC4)cc32)C1c1ccccc1 (some centres undefined) | · | 6 | · | · | · | ·
CCC(CCNC(=O)c1ccccc1)(CCNC(=O)c1ccccc1)[N+](=O)[O-] | i | -3 | -10 | 21µM* | 14% | 1%
O=C(COC(=O)c1ccc(C(F)(F)F)cc1)Nc1cccc(S(=O)(=O)N2CCCCC2)c1 | i | 4 | -6 | i | 5% | 2%
O=S(=O)(c1ccccc1)N1CCN(Cc2ccccc2)CC1 | ? | 4 | 16 | ? | 9% | -4%
O=C(COc1cccnc1[N+](=O)[O-])Nc1cccc(Br)c1 | i | -1 | -25 | i | 15% | 3%
O=C(/C=C/c1cn(CC(O)CN2CCCCC2)c2ccccc12)c1cccs1 (centres undefined) | ? | 6 | -11 | 23µM* | -3% | ?
COc1ccc(C(=O)Nc2c(Cl)cc(Cl)cc2C(=O)NCc2ccco2)cc1 | i | -6 | 7 | 7.3µM* | 4% | -2%
CN=CC1=C(O)c2ccccc2C1=O | i | 2 | 1 | i | -1% | -3%
CN1C2=N[C@@H](c3ccc4ccccc4c3)CC(=O)N2/C(=C\c2ccccc2)[C@H]1c1ccccc1 | · | 0 | · | · | · | ·
Cc1ccc(C)c(CN2C(=O)C3(c4ccccc42)N(c2ccc(Cl)cc2)C(=O)CS3(=O)=O)c1 (centres undefined) | i | 3 | · | i | 20% | 11%
SMILES | KB-3-1 cytotox | PI4K2A inh | Giardia killer | KB-V1 MDR tox | Nrf2 inh | A549 viability
O=C1C=C(Nc2ccc(Cl)cc2)CC(c2ccc(Cl)cc2)C1 (centres undefined) | i | 4 | -14 | 23µM* | ? | -2%
O=C(NCc1c(Cl)cccc1Oc1ccccc1)c1ccccc1 | i | 0 | 26 | 12µM* | ? | -1%
CC(=O)Oc1ccc(C(=O)Nc2cccc(C(=O)c3ccc(C)c(C)c3)c2)cc1 | 16µM* | 0 | 4 | 9.2µM* | ? | -11%
COc1ccc(C(=O)C2CCN(C(=O)c3ccco3)CC2)cc1 | i | 4 | 2 | 23µM* | -23% | -4%
CCc1nc2ccc(C(=O)NC3CCN(Cc4ccccc4)CC3)cn2c1N(C)Cc1cc2ccccc2s1 | ? | 3 | · | 10µM* | · | ·
CN(C)CCCN(C(=O)c1ccc2c(c1)CCCC2)c1nc2ccc(F)cc2s1 | i | 3 | 16 | 4.1µM* | 27% | -6%
COc1cc(OC)cc(-c2cc3ccccc3c(=O)o2)c1 | i | 6 | -11 | i | 24% | -1%
O=C([C@@H]1C[C@H]1c1ccccc1)N1CC[C@H]2[C@H](CCCN2Cc2cc(F)cc(F)c2)C1 | · | 4 | · | · | · | ·
c1ccc(-c2ccc(-c3csc4ncnc(Sc5nnnn5-c5ccccc5)c34)cc2)cc1 | i | · | · | i | · | ·
Cc1ccc(Cl)c(OCCCCN(C)Cc2ccccc2)c1 | i | 3 | 7 | 21µM* | 5% | -15%
Cc1nc2ccccc2n1Cc1ccccc1 | i | 3 | -3 | ? | 21µM* | 1%
COc1ccc(C2=Nn3c(nnc3-c3ccccc3O)SC2)cc1OC | · | · | · | · | 0% | 1%
COc1ccc(OC)c(-c2nnc3n2N=C(c2ccc(OC(F)F)c(OCC4CC4)c2)CS3)c1 | 5.8µM* | 7 | 1 | ? | ? | -1%
COc1ccc2c3n([n+]([O-])c2c1)CCN=C3c1cc(Cl)c(N)c(Cl)c1 | ? | -2 | -93* | i | -20% | ?
CCn1c(SCC(=O)N/N=C/c2c[nH]c3ccccc23)nnc1-c1ccc(C(C)(C)C)cc1 | i | 1 | 4 | i | 16µM* | ?
O=S(=O)(c1ccc(Oc2ncnc3scc(-c4ccccc4)c23)cc1)N1CCOCC1 | ? | -2 | -14 | ? | 16µM* | -5%
